According to PubChem BioAssay (NCATS):
“And” between values parts separate entries of the source, which are not always exact repeats. Equal entries are not always repeated. Records with an inconclusive call do not appear. Where a structure was tested more than once in an assay, its records may differ in their call. The source made the active and inactive calls. Calls come from the whole dose curve; as a rule, active = well fitted curve in the direction sought with a large enough effect; inconclusive = small, poorly fitted or top-dose-only effect, or another doubt; inactive = no such curve, though single readings can be large; an effect the other way counts as inactive or inconclusive.

What was measured:
[1] = target: Metallo-beta-lactamase type 2 (Klebsiella pneumoniae) (UniProt C7C422); test: qHTS to identify inhibitors of the New Delhi Metallo-beta-lactamase (NDM): assay validation screen against the NCATS LOPAC Collection (AID 1794843);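 note: nitrocefin turnover by NDM-1 measured as 485 nm absorbance at plateau; series mostly up to about 38 µM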
How it was run: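 Nitrocefin hydrolysis (50 uM substrate stock) by NDM-1, 2 nM final, was followed by 485 nm absorbance after compound preincubation; buffer was 50 mM HEPES pH 7.0, 1 uM ZnSO4, 0.01% Tween20.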

[2] = target: Phospholipid hydroperoxide glutathione peroxidase GPX4 (Homo sapiens) (UniProt P36969); test: Primary qHTS Assay for Inhibitors of Recombinant Selenoprotein Glutathione Peroxidase 4 (GPX4) (AID 1845192); note: nearly all actives have a fitted effect of over 65% in size; note: potency is the fitted concentration of half-maximal effect
How it was run: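 Steps: GPX4 plus compound, 30 min RT; add GR/GSH/NADPH master mix; start with cumene hydroperoxide; read 340/450 nm fluorescence at 0 and 15 min. Finals were 200 nM GPX4, 1 mM GSH, 0.5 mM CHP, 0.5 mM NADPH, 100 nM GR.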

[3] = Quantitative High-Throughput drug screen in 47 multiple myeloma cell lines against the NCATS MIPE library collection: KHM11_PLB cell viability assay (AID 1918962); note: nearly all actives have a fitted effect of over 35% in size
How it was run: (§1)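 Steps: seed 500 cells per well; pin-transfer MIPE 4.0 library; incubate 48 h at 37C, 5% CO2, humidified; add CellTiter-Glo, 5 min room temperature; read luminescence.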

[4] = Quantitative High-Throughput drug screen in 47 multiple myeloma cell lines against the NCATS MIPE library collection: H1112_PLB cell viability assay (AID 1918967; note: nearly all actives have a fitted effect of over 30% in size; note: potency is the fitted concentration of half-maximal effect)
How it was run: (§2)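 We plated 500 myeloma cells per well, pinned in MIPE 4.0 compounds, and incubated for 48 hours at 37C. ATP was then quantified with CellTiter-Glo, with DMSO and media-only wells defining 100% and 0%.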

[5] = Quantitative High-Throughput drug screen in 47 multiple myeloma cell lines against the NCATS MIPE library collection: EJM_DSMZ cell viability assay (AID 1918926; note: nearly all actives have a fitted effect of over 30% in size; note: potency is the fitted concentration of half-maximal effect)
How it was run: as §2

[6] = Quantitative High-Throughput drug screen in 47 multiple myeloma cell lines against the NCATS MIPE library collection: AMO1_DSMZ cell viability assay (AID 1918927; note: nearly all actives have a fitted effect of over 30% in size)
How it was run: as §2

[7] = Quantitative High-Throughput drug screen in 47 multiple myeloma cell lines against the NCATS MIPE library collection: ARD_JJKsccE7 cell viability assay (AID 1918929)
How it was run: as §2

[8] = Quantitative High-Throughput drug screen in 47 multiple myeloma cell lines against the NCATS MIPE library collection: Karpas620_DSMZ cell viability assay (AID 1918959); note: nearly all actives have a fitted effect of over 30% in size
How it was run: as §1

[9] = target: Glutathione peroxidase 1 (Homo sapiens) (UniProt P07203); test: Primary qHTS Assay for Inhibitors of Recombinant Selenoprotein Glutathione Peroxidase 1 (GPX1) (AID 1845191); note: nearly all actives have a fitted effect of over 65% in size
How it was run: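 GR-coupled readout: NADPH consumption tracked by fluorescence, ex 340/em 450 nm, at t=0 and after 15 min at RT. Final mix 10 nM GPX1, 1 mM GSH, 0.5 mM CHP, 0.5 mM NADPH, 100 nM GR, 0.01% BSA, following 30 min enzyme–compound preincubation.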

[10] = Quantitative High-Throughput drug screen in 47 multiple myeloma cell lines against the NCATS MIPE library collection: Delta47_JCRB cell viability assay (AID 1918925; note: nearly all actives have a fitted effect of over 45% in size; note: potency is the fitted concentration of half-maximal effect)
How it was run: as §2

[11] = Quantitative High-Throughput drug screen in 47 multiple myeloma cell lines against the NCATS MIPE library collection: ARP1_JJKsccF8 cell viability assay (AID 1918928; note: nearly all actives have a fitted effect of over 40% in size)
How it was run: (§3)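 Viability screen: myeloma cells (500/well) incubated 48 h at 37 °C, humidified 5% CO2, with pinned library compounds; CellTiter-Glo added, luminescence read; DMSO wells set 100%, medium-only wells 0%.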

[12] = Quantitative High-Throughput drug screen in 47 multiple myeloma cell lines against the NCATS MIPE library collection: KMM1_JCRB cell viability assay (AID 1918960); note: nearly all actives have a fitted effect of over 30% in size
How it was run: as §3

[13] = Quantitative High-Throughput drug screen in 47 multiple myeloma cell lines against the NCATS MIPE library collection: INA6_PLB cell viability assay (AID 1918965; note: nearly all actives have a fitted effect of over 55% in size; note: potency is the fitted concentration of half-maximal effect)
How it was run: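 CellTiter-Glo luminescence (ATP) after 48 h compound exposure, 37C/5% CO2; 500 cells/well; MIPE 4.0 approved/investigational drugs pinned in; DMSO = 100%, media only = 0% viability.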

[14] = Quantitative High-Throughput drug screen in 47 multiple myeloma cell lines against the NCATS MIPE library collection: JIM3_ECACC cell viability assay (AID 1918963; note: nearly all actives have a fitted effect of over 35% in size; note: potency is the fitted concentration of half-maximal effect)
How it was run: as §1

[15] = Quantitative High-Throughput drug screen in 47 multiple myeloma cell lines against the NCATS MIPE library collection: JIM1_ECACC cell viability assay (AID 1918964)
How it was run: as §2

Measured: Potency

Sequence of Phospholipid hydroperoxide glutathione peroxidase GPX4 (Homo sapiens) (P36969 whole entry, looked up): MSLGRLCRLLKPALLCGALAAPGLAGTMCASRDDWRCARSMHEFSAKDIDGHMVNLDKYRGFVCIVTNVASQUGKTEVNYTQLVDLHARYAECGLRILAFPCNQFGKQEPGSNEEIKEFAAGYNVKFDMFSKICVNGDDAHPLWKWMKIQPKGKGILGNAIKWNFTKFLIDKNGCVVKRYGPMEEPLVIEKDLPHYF
Sequence of Metallo-beta-lactamase type 2 (Klebsiella pneumoniae) (C7C422 whole entry, looked up): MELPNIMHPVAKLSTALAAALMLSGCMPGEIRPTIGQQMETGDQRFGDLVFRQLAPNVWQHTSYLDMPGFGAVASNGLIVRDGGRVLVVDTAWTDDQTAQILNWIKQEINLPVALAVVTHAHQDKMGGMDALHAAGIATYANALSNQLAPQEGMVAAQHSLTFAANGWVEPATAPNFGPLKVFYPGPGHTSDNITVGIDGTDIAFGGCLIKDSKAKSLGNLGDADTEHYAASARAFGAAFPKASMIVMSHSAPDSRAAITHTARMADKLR
Sequence of Glutathione peroxidase 1 (Homo sapiens) (P07203 whole entry, looked up): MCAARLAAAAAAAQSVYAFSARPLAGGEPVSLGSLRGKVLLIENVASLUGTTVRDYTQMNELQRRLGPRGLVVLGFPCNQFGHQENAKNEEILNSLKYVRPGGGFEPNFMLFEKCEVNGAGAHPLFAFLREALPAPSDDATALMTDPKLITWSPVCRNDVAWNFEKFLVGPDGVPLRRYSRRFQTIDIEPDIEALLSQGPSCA

COc1ccccc1OCCNCC(O)COc1cccc2[nH]c3ccccc3c12 (stereo unspecified)
active: [4] 16.6 µM
inactive: [1] | [2] | [3]

CC(C)(Oc1ccc(C2CC2(Cl)Cl)cc1)C(=O)O (stereo unspecified)
inactive: [1] | [2] | [5] | [6] | [7] | [8] | [4]

C[C@](N)(Cc1ccc(O)c(O)c1)C(=O)O
inactive and 14.3 µM (active): [2]
inactive: [9] | [7] | [8]

CN1CCN2c3ccccc3Cc3ccccc3C2C1 (stereo unspecified)
active: [4] 23.5 µM
inactive: [1] | [2] | [8]

COc1ccc2c(c1)c(CC(=O)O)c(C)n2C(=O)c1ccc(Cl)cc1
inactive: [9] | [2] | [11] | [8] | [12]
active: [10] 16.6 µM | [13] 16.6 µM

CC1(CN2CCC(n3c(=O)[nH]c4ccccc43)CC2)OCc2ccccc2-n2cccc21 (stereo unspecified)
inactive: [9] | [2] | [11] | [8] | [12] | [3]
active: [13] 14.8 µM | [4] 8.33 µM

CC(COc1ccccc1)N(CCCl)Cc1ccccc1 (stereo unspecified)
inactive: [9] | [2] | [10] | [6] | [11] | [12] | [14] | [13]

Cc1cn([C@H]2C[C@H](N=[N+]=[N-])[C@@H](CO)O2)c(=O)[nH]c1=O
active: [5] 7.43 µM | [14] 26.4 µM | [4] 23.5 µM
inactive: [2] | [6] | [11] | [8] | [12] | [15]
